# Shown are actives, neighbours in structure and some others; about 3.7% of the full set was active somewhere.
# Anthrax LF prot = inhibitors of Bacillus anthracis lethal factor protease. P15917. multiplex microsphere protease cleavage assay, LF. inhibition, % at 10 µM. actives 0.12% (n = 360,000). AID 588501; further: plate controls were buffer without enzyme for full effect and enzyme alone for no effect
# Target sequence (P15917 whole entry, looked up): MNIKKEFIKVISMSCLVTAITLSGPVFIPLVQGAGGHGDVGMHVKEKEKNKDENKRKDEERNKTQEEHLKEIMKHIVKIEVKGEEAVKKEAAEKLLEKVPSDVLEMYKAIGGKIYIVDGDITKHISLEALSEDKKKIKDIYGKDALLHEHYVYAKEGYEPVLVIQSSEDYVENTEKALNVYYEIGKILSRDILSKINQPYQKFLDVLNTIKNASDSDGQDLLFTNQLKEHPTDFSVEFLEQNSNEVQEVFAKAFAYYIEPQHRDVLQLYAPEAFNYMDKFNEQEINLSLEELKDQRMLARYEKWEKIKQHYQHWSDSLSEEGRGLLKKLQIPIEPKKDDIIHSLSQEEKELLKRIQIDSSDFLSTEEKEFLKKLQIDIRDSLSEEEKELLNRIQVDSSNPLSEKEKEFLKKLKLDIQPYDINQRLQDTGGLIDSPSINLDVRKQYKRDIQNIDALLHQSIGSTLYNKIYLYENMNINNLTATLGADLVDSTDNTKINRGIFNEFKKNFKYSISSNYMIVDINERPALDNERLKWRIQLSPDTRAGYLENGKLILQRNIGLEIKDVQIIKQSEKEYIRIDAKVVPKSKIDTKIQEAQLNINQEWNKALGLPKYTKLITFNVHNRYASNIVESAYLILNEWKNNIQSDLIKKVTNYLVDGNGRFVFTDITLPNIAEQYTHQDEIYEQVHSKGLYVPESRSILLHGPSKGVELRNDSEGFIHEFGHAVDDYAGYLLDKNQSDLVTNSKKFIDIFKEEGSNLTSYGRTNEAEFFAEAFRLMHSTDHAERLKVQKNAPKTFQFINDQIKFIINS
# Autofluor counter = flagged as autofluorescent in microsphere protease counterscreen | compound autofluorescence counterscreen, microsphere flow cytometry; active compounds read high | fluorescence intensity (no concentration beside the values) | actives 3.1% (n = 360,000) | AID 624483; in the data active means fluorescence intensity above about 16000; inconclusive means no clear call, values can overlap the other calls
# BoNT F protease = blocks Botulinum neurotoxin F light chain protease. Multiplex microsphere protease cleavage assay, flow cytometry. inhibition, % at 10 µM. actives 0.22% (n = 360,000); in the data active means inhibition above about 35%, passing the limit was not always enough; inconclusive means no clear call, values can overlap the other calls; further: plate controls were buffer without enzyme for full effect and enzyme alone for no effect
# BoNT-A LC inh2 = inhibitors of Botulinum neurotoxin A light chain protease. multiplex microsphere protease substrate cleavage, flow cytometry. inhibition, % at 10 µM. actives 0.17% (n = 360,000); further: plate controls were buffer without enzyme for full effect and enzyme alone for no effect
# MazEF act = MazEF (E. coli) toxin RNase activation; activation, % at 20 µM; actives 0.32% (n = 350,000); FAM/BHQ RNA-DNA oligo cleavage fluorescence, 5 h; P0AE70; AID 504720; in the data active means activation above about 50%
# * hit, by the source's call; ? = inconclusive; . = no result shown. Unless noted, no stated cut-off is given here; in the data, active means inhibition above about 30%; inconclusive means no clear call, values can overlap the other calls; inactive means below that.
SMILES,Anthrax LF prot,Autofluor counter,BoNT F protease,BoNT-A LC inh2,MazEF act
COc1ccccc1NC(=O)CN1CCN(Cc2ccccc2)CC1,-5,16872*,-5,-2,-4
COC(=O)C[C@@H]1C[C@@H]2c3cc(NS(=O)(=O)c4ccc(F)cc4)ccc3O[C@@H]2[C@@H](CO)O1,-8,2909,2,0,8
Cc1nc(N)sc1-c1csc(Nc2ccccn2)n1,-2,3194,-16,1,15
O=C(COc1ccccc1[N+](=O)[O-])NCCCN1CCCC1=O,-6,3091,0,0,6
O=C(O)C1(NS(=O)(=O)c2ccc(Cl)cc2)CCCCC1,-4,19428*,2,?,-3
CC12CCC(C(=O)CC1=O)C2(C)C (centres undefined),-1,3837,-2,0,6
Cc1ccc(C)n1-c1nccc(-c2cccs2)n1,-3,21459*,4,4,-2
Cn1c(SCc2ccc(C#N)cc2)nnc1-c1cccc(Cl)c1,-3,16948*,-2,-1,2
CCCCCCCCNC(=S)NCCN1CCCCC1,-9,3623,-1,0,-1
CCOc1ccccc1N(C(=O)c1snc(C(N)=O)c1N)C(C(=O)NCCC(C)C)c1ccco1 (centres undefined),1,9436,6,1,1
O=[N+]([O-])c1cccc(/C=C/c2nc(C=Nc3ccccc3)c(O)o2)c1,-3,11328,-5,2,133*
c1ccc(CCNc2c3c(nc4ncnn24)CCC3)cc1,-7,22631*,0,2,6
COCCn1c(Cc2ccccc2)nnc1SCC(=O)NC(C)(C)C,-3,8229,6,0,-11
C[C@@H]1CN([C@@H](C)CO)C(=O)CCCn2nncc2CO[C@H]1CN(C)Cc1ccc(Oc2ccccc2)cc1,2,3643,-2,0,6
O=C(CN1C(=O)COc2ccccc2C1=O)c1ccc2c(c1)OCCO2,2,5933,-4,-3,-3
Cc1c(C(=O)N2CCC(N3CCSCC3)CC2)oc2c(F)cccc12,1,6075,-4,-1,5
Cc1ccc2nc(SCc3ccc([N+](=O)[O-])cc3)nc(C)c2c1,0,23313*,0,?,12
CCc1ccc(N2C(=O)c3sc4nnc(C)c(=O)n4c3C2=O)cc1,-1,20580*,7,3,3
CC(C)(CO)CNC(=O)c1ccc2nc(Cc3cccc(Cl)c3)oc2c1,-3,4178,?,-4,-1
CCOC(=O)c1ccc(NC(=O)Nc2cc(C)on2)cc1,-3,16267*,1,0,-1
COCCn1c(Cc2ccccc2)nnc1SCC(=O)Nc1oc(C)c2c(C)n[nH]c(=O)c12,-4,6916,-11,-4,1
CCc1ccc(OCCNC(=O)c2cc(SC)ccc2Cl)cc1,0,23443*,-2,0,2
CSc1ccc(CCNC(=O)c2cc(-c3ccccc3)c(N3CCOCC3)s2)cc1,-3,5325,-7,-1,-12
Cc1ccc(NC(=O)NC(=O)CSc2nnnn2C)c(C)c1,-1,20545*,0,0,2
CCOc1ccc(NC(=O)CN(C)C(=O)CSCc2c(C)noc2C)cc1OCC,-2,7518,-11,-5,0
SMILES,Anthrax LF prot,Autofluor counter,BoNT F protease,BoNT-A LC inh2,MazEF act
O=C1CC(c2ccc(O)c(O)c2)Oc2c1ccc(O)c2O (centres undefined),-8,4990,-22,-2,53*
COC(=O)c1ccccc1OP1(=O)COc2ccccc2OC1,-1,22712*,-3,?,-5
O=C(Nc1ccc2c(c1)nc1n2CCOC1)c1ccccc1,-1,4191,-8,0,-1
CCCOc1ccccc1NC(=O)CC1Nc2ccccc2NC1=O (centres undefined),-2,21938*,-8,-5,-5
OC(c1ccc(Cl)c(F)c1)c1ncc(-c2ccc(F)cc2)[nH]1 (centres undefined),-4,3091,-4,0,.
CC(C)c1ccc(NC(=S)NCc2cccs2)cc1,-2,21787*,-6,-4,-1
CCCCN(C)C(=O)c1oc2ccc(S(=O)(=O)N3CCCCCC3)cc2c1C,-10,23104*,-2,-1,0
Cn1c(Cc2ccccc2)nnc1SCC(=O)c1ccc(Br)s1,-3,23767*,-4,-2,1
Cc1ccc(-n2c(Cn3nc(C(F)F)cc3C(F)F)n[nH]c2=S)cc1,2,22572*,2,2,1
COc1ccc(-c2ccc(SCC(=O)NCc3ccco3)nn2)cc1,-2,24470*,-4,-2,-4
COc1cccc(C(=O)Nc2ccc3c(c2)C(=O)N(CCC(=O)O)C3=O)c1,-1,20871*,0,?,-1
Cc1ccc(-c2nnc(-c3ccncc3)n2-c2ccc(C)cc2)cc1,-2,21828*,0,?,0
O=C(Nc1c2c(nn1-c1ccccc1)CS(=O)(=O)C2)C1CC1,-2,3843,-2,0,1
C(=C\c1ccccc1)/CN1CCN(C(c2cccc3ccccc23)c2nnnn2-c2ccc3c(c2)OCCO3)CC1 (centres undefined),-5,4263,-2,0,.
O=[N+]([O-])c1cccc(-c2nc(-c3cccs3)c(-c3cccs3)[nH]2)c1,-2,2360,5,0,111*
CCCCCCCCCCCCCCCCCCNc1ccn(C2OC(COP(=O)(O)OCC3OC(n4cc(F)c(=O)[nH]c4=O)CC3O)C(O)C2O)c(=O)n1 (centres undefined),2,3548,-2,0,-21
CCCOc1ccc(CSc2nc3ccccc3[nH]2)cc1,-5,22003*,3,?,-9
COC(=O)c1ccc(NC(=O)Cn2nc(-c3ccncc3)nc2SCC(=O)Nc2nccs2)cc1,-4,6095,1,0,56*
NC(=O)NC(c1ccccc1)c1ccccc1F (centres undefined),-2,23015*,-3,0,0
COc1ccc(S(=O)(=O)Nc2ccc(NC(C)=O)cc2)cc1,-2,23841*,-6,-4,-3
CCCN(CCC)S(=O)(=O)c1ccc(NS(C)(=O)=O)cc1,-2,3144,-6,0,1
CCOC(=O)C1CCCN(C(=O)c2ccc(OCC)cc2)C1 (centres undefined),1,24552*,-2,-1,8
CC1=C(C(=O)Nc2ccc(C)cn2)C(c2cnn(C)c2)C2=C(CCCC2=O)N1 (centres undefined),1,8275,6,0,9
COc1ccc(CNC(=O)c2ccccc2SCC(=O)NCc2ccco2)cc1,-3,6339,-10,-2,4
CCCCNS(=O)(=O)c1ccc(NC(=O)c2c(-c3ccccc3Cl)noc2C)cc1,4,19198*,0,2,1
O=C(/C=C/c1ccccc1)NCCS(=O)(=O)N1CCN(c2ccccc2F)CC1,.,.,.,.,-11
Cc1ccc(OCCCCn2ccnc2)c(Cl)c1,-15,19999*,8,7,-2
CC(=O)c1cccc(NS(=O)(=O)c2ccc3c(c2)oc(=O)n3C)c1,2,11967,-8,-3,-4
CN(C)S(=O)(=O)c1cccc(NC(=O)c2ccccc2OCc2ccc(F)cc2)c1,4,3121,4,-3,-6

# Assay outcomes as filed in PubChem.
